The panel holds about 79,000 compounds, 15% with a hit somewhere; the sample as a whole holds those more often. Calls of active or inactive are those of the source. Rule as the data show it: active = growth inhibition above about 70%; inactive = the rest.
Experiments:
[1] = NCI Yeast Anticancer Drug Screen. Data for the rad52 strain (AID 147);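 also: 0% = growth of vehicle-treated control cultures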; conditions: S. cerevisiae rad52 mutant growth inhibition, hits give high values
How it was run: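 Inhibition of yeast growth, referenced to vehicle controls, was the measured output for a strain with defective DNA damage repair.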

[2] = NCI Yeast Anticancer Drug Screen. Data for the wt1 strain (AID 149);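 also: 0% = growth of vehicle-treated wt1 cultures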; conditions: S. cerevisiae wt1 strain (SPY 50644) growth inhibition, hits give high values
How it was run: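 Using yeast strain wt1, compound-induced growth inhibition was determined against vehicle-treated cultures.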

[3] = NCI Yeast Anticancer Drug Screen. Data for the mgt1 strain (AID 153); conditions: S. cerevisiae mgt1 mutant growth inhibition, hits give high values
How it was run: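 In the mgt1 strain, test compounds were added and growth inhibition was determined relative to vehicle-treated controls.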

[4] = NCI Yeast Anticancer Drug Screen. Data for the rad50 strain (AID 155);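 also: 0% = growth of vehicle-only cultures of the same strain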; conditions: S. cerevisiae rad50 strain growth inhibition, hits give high values
How it was run: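 Relative growth inhibition (compound vs vehicle) was measured in yeast with a defined repair-gene alteration.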

[5] = NCI Yeast Anticancer Drug Screen. Data for the mec2-1 strain (AID 157); conditions: S. cerevisiae mec2-1 strain, hits give high values
How it was run: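 Each compound was tested on mec2-1 yeast, a strain altered in DNA damage repair or cell cycle control. Growth inhibition is reported relative to vehicle.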

[6] = NCI Yeast Anticancer Drug Screen. Data for the rad14 strain (AID 159);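 also: 0% = growth of vehicle-treated control cultures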; conditions: S. cerevisiae rad14 strain growth inhibition, hits give high values
How it was run: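 Screen for anticancer potential: a yeast strain altered in DNA damage repair is grown with compound, and reduced growth is quantified against vehicle controls.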

[7] = NCI Yeast Anticancer Drug Screen. Data for the sgs1 mgt1 strain (AID 161);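 also: 0% = growth of cultures given vehicle only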; conditions: S. cerevisiae sgs1 mgt1 strain, hits give high values
How it was run: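 Genetically altered yeast, compound exposure, growth inhibition relative to vehicle.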

[8] = NCI Yeast Anticancer Drug Screen. Data for the CLN2oe strain (AID 163);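 also: 0% = growth of vehicle-only control cultures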; conditions: S. cerevisiae CLN2oe strain, hits give high values
How it was run: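 First, the altered yeast strain was treated with each compound; second, its growth was measured; finally, inhibition was derived by comparison with vehicle controls.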

[9] = NCI Yeast Anticancer Drug Screen. Data for the cln2 rad14 strain (AID 165);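 also: 0% = growth equal to vehicle treated cultures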; conditions: S. cerevisiae cln2 rad14 strain, hits give high values
How it was run: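 Test compounds were added to cln2 rad14 yeast cultures; inhibition of growth was then determined by comparison with vehicle treatment.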

[10] = NCI Yeast Anticancer Drug Screen. Data for the bub3 strain (AID 167); conditions: S. cerevisiae bub3 mutant strain, hits give high values
How it was run: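 Screening used yeast with an engineered genetic alteration affecting cell cycle control. Compound-exposed cultures were compared with vehicle cultures, and reduced growth was taken as inhibition.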

[11] = NCI Yeast Anticancer Drug Screen. Data for the wt2 strain (AID 169);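 also: 0% = growth of vehicle-treated yeast cultures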; conditions: S. cerevisiae wt2 strain growth inhibition, hits give high values
How it was run: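 The panel's yeast strains carry defined changes in DNA repair or cell cycle genes. Each strain is grown with compound, and growth loss is scored relative to vehicle.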

[12] = NCI Yeast Anticancer Drug Screen. Data for the mlh1 strain (AID 171);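 also: 0% = growth of vehicle-treated control cultures of the same strain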; conditions: S. cerevisiae mlh1 strain growth inhibition, hits give high values
How it was run: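 Inhibition values reflect reduced yeast growth in the presence of compound, referenced to vehicle controls, using a strain chosen for its alteration in DNA repair or cell cycle control.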

[13] = NCI Yeast Anticancer Drug Screen. Data for the sgs1 strain (AID 173);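 also: 0% = growth of vehicle-only control cultures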; conditions: S. cerevisiae sgs1 mutant, hits give high values
How it was run: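 Vehicle-treated cultures served as reference for growth inhibition of a yeast strain altered in DNA damage repair or cell cycle control after compound exposure.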

[14] = NCI Yeast Anticancer Drug Screen. Data for the mlh1 rad18 strain (AID 175); conditions: S. cerevisiae mlh1 rad18 strain growth inhibition, hits give high values
How it was run: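 Inhibition values reflect reduced growth of mutant yeast versus vehicle-treated controls following compound exposure; the mutations affect DNA damage repair.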

[15] = NCI Yeast Anticancer Drug Screen. Data for the rad18 strain (AID 177); conditions: S. cerevisiae rad18 mutant growth inhibition, hits give high values
How it was run: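 Steps: expose repair-mutant yeast to compound; measure growth; express as inhibition relative to vehicle control.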

[16] = at 5.0 µM (retest, dose inferred, filed as 0.5)
[17] = at 50.0 µM (retest, dose inferred, filed as 5.0)

Measured: growth inhibition

O=C1C2C=CC1C1C(=O)OC(=O)C21 (stereo not drawn)
active: [4]; [17] 77% | [4]; at 50.0 µM 83.2% | [5]; at 50.0 µM 90.8% | [7]; at 50.0 µM 89.2% | [9]; at 50.0 µM 91.8% | [10]; at 50.0 µM 89.8% | [14]; at 50.0 µM 82.9%
inactive: [1]; at 1.2 µM -18% | [1]; at 3.7 µM -15% | [1]; at 11.0 µM -8% | [1]; at 33.0 µM -14% | [1]; at 100.0 µM -24% | [2]; at 1.2 µM -50% | [2]; at 3.7 µM -45% | [2]; at 11.0 µM -45% | [2]; at 33.0 µM -52% | [2]; at 100.0 µM -51% | [3]; at 1.2 µM -29% | [3]; at 3.7 µM -13% | [3]; at 11.0 µM -6% | [3]; at 33.0 µM -17% | [3]; at 100.0 µM -28% | [4]; at 1.2 µM -3% | [4]; at 3.7 µM -2% | [4]; [16] 49% | [4]; at 11.0 µM 16% | [4]; at 33.0 µM 13% | [4]; at 100.0 µM -2% | [5]; at 1.2 µM -54% | [5]; at 3.7 µM -52% | [5]; [16] 48% | [5]; at 11.0 µM -44% | [5]; at 33.0 µM -51% | [5]; [17] 58% | [5]; at 100.0 µM -45% | [6]; at 1.2 µM -57% | [6]; at 3.7 µM -44% | [6]; at 11.0 µM -48% | [6]; at 33.0 µM -48% | [6]; at 100.0 µM -43% | [7]; [16] 1% | [7]; [17] -6% | [8]; at 1.2 µM -8% | [8]; at 3.7 µM -6% | [8]; at 11.0 µM -24% | [8]; at 33.0 µM -27% | [8]; at 100.0 µM -25% | [9]; [16] 61% | [9]; [17] 25% | [10]; at 1.2 µM -19% | [10]; at 3.7 µM -10% | [10]; [16] 33% | [10]; at 11.0 µM -22% | [10]; at 33.0 µM -7% | [10]; [17] 14% | [10]; at 100.0 µM -23% | [11]; at 1.2 µM -25% | [11]; at 3.7 µM -9% | [11]; at 11.0 µM -35% | [11]; at 33.0 µM -32% | [11]; at 100.0 µM -34% | [12]; at 1.2 µM -45% | [12]; at 3.7 µM -53% | [12]; at 11.0 µM -39% | [12]; at 33.0 µM -64% | [12]; at 100.0 µM -55% | [13]; at 1.2 µM -28% | [13]; at 3.7 µM -31% | [13]; at 11.0 µM -34% | [13]; at 33.0 µM -20% | [13]; at 100.0 µM -39% | [14]; [16] 53% | [14]; [17] 41% | [15]; at 1.2 µM -23% | [15]; at 3.7 µM -2% | [15]; at 11.0 µM 3% | [15]; at 33.0 µM -28% | [15]; at 100.0 µM -10%

— PubChem BioAssay (NCI)
